In publication PMC7862700, “An all-to-all approach to the identification of sequence-specific readers for epigenetic DNA modifications on cytosine”:

How the values were obtained:
Test in all cases: DAPPL (digital affinity profiling via proximity ligation, sequencing); 10 mM Tris-HCl pH 7.5, 50 mM NaCl, 1 mM DTT, 4% glycerol, room temperature, 30 min; GST-TFs on glutathione beads, 16-mer random dsDNA library, 0.1% formaldehyde crosslink after washing; high values mean tight binding
FEV = molecular target: T1, FEV (Homo sapiens, UniProt Q99581 1-238); details: protein: recombinant; tags: N-terminal GST; dsDNA, one strand shown
T1 sequence: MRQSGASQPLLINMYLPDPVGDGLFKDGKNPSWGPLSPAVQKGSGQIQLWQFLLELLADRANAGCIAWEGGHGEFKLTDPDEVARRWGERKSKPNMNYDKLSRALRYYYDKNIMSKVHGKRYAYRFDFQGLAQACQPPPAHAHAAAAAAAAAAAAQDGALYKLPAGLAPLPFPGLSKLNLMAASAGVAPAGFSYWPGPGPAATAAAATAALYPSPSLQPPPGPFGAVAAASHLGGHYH
How it was run: (§1)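 Each value of binding signal is a hexamer's read frequency for a factor divided by the same hexamer's frequency in the tag-only sample. Barcoded, bead-captured GST fusions of human transcription factors made in yeast were pooled with that sample and incubated with 200 nmole of a random double-stranded 16-mer DNA library in Tris/NaCl/DTT/glycerol buffer at room temperature for 30 min. Washing, 0.1% formaldehyde crosslinking, proximity ligation, PCR and Illumina NextSeq500 sequencing followed.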

ETV5 = ETV5 (Homo sapiens, UniProt P41161 1-510); details: protein: recombinant; tags: N-terminal GST; dsDNA, one strand shown
Chain of ETV5 (P41161 whole entry): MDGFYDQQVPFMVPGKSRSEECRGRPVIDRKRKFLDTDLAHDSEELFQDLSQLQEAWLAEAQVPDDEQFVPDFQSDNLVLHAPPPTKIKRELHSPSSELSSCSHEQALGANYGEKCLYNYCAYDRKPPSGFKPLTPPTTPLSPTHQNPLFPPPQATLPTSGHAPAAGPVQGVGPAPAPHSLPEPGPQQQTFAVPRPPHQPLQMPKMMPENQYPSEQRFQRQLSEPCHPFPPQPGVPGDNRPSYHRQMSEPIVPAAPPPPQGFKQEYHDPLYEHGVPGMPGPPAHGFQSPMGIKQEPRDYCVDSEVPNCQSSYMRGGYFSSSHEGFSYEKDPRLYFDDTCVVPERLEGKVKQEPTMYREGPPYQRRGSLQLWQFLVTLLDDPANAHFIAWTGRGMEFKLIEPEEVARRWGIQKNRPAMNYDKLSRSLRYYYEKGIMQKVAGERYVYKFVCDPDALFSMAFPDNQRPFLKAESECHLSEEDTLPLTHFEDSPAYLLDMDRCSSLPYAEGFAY
How it was run: as §1

HSF1 = HSF1 (Homo sapiens, UniProt Q00613 1-529); details: protein: recombinant; tags: N-terminal GST; chain copies: 3; dsDNA, one strand shown
Chain of HSF1 (Q00613 whole entry): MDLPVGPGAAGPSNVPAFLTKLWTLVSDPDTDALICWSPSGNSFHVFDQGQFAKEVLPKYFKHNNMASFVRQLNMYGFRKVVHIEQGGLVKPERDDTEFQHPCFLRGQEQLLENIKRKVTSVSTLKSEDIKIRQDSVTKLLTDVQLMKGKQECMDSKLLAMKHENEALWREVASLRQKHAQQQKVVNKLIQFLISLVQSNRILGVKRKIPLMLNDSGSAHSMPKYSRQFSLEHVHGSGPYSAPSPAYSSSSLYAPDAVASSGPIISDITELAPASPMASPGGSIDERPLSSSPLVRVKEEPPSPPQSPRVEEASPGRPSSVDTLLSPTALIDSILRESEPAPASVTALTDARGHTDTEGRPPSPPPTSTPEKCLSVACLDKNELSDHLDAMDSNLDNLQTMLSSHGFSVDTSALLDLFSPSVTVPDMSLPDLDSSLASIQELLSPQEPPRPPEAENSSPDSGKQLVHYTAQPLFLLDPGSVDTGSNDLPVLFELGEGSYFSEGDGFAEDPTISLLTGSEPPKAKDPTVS
How it was run: as §1

SPIC = molecular target: T2, SPIC (Homo sapiens, UniProt Q8N5J4 1-248); details: protein: recombinant; tags: N-terminal GST; dsDNA, one strand shown
T2 sequence: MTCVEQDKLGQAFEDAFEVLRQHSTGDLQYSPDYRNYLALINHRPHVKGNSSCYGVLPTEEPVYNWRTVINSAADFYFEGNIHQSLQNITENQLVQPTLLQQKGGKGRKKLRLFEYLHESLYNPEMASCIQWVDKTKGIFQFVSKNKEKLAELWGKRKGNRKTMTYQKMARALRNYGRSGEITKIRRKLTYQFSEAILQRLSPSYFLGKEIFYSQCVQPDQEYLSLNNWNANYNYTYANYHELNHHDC
How it was run: as §1

ELF4 = ELF4 (Homo sapiens, UniProt Q99607 1-663); details: protein: recombinant; tags: N-terminal GST; dsDNA, one strand shown
Chain of ELF4 (Q99607 whole entry): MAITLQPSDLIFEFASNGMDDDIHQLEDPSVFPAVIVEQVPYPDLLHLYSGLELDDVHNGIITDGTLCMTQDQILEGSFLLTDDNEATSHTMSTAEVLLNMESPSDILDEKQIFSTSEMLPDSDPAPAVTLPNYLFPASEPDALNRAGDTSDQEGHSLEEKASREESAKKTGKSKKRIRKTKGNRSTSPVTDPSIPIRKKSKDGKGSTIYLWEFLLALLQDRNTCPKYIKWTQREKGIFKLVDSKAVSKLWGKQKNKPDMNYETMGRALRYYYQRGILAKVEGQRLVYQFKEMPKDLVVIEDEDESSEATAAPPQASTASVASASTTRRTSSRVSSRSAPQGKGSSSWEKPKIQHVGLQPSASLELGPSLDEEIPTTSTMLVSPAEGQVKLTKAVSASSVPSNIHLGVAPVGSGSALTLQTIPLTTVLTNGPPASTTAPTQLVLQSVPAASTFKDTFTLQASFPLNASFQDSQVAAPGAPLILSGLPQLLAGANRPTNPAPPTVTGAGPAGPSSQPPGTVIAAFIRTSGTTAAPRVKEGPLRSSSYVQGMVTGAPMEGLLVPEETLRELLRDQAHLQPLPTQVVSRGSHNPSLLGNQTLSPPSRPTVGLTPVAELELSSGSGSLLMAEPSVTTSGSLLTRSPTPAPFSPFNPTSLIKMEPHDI
How it was run: as §1

ELK4 = molecular target: T3, ELK4 (Homo sapiens, UniProt P28324-2 1-405); details: protein: recombinant; tags: N-terminal GST; dsDNA, one strand shown
T3 sequence: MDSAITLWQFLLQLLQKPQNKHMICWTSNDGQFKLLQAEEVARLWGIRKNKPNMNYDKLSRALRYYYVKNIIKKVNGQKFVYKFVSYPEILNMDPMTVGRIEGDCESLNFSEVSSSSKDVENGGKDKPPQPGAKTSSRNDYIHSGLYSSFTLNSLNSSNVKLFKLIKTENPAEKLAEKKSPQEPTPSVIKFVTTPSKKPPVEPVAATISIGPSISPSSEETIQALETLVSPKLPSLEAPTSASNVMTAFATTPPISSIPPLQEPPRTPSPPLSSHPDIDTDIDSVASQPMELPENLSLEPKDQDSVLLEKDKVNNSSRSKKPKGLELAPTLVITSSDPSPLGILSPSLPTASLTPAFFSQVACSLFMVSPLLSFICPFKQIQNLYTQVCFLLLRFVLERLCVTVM
How it was run: as §1

ETV2 = molecular target: T4, ETV2 (Homo sapiens, UniProt O00321 1-342); details: protein: recombinant; tags: N-terminal GST; dsDNA, one strand shown
T4 sequence: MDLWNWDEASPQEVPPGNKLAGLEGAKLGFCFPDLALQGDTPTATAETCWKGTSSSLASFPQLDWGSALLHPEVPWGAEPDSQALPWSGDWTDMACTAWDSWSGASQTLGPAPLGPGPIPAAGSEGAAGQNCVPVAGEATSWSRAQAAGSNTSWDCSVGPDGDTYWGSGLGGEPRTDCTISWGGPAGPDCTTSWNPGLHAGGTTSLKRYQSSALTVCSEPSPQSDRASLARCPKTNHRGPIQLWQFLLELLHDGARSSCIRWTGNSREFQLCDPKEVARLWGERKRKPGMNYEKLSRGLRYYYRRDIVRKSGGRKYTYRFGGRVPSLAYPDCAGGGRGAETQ
How it was run: as §1

ELF3 = molecular target: T5, ELF3 (Homo sapiens, UniProt P78545 1-371); details: protein: recombinant; tags: N-terminal GST; dsDNA, one strand shown
T5 sequence: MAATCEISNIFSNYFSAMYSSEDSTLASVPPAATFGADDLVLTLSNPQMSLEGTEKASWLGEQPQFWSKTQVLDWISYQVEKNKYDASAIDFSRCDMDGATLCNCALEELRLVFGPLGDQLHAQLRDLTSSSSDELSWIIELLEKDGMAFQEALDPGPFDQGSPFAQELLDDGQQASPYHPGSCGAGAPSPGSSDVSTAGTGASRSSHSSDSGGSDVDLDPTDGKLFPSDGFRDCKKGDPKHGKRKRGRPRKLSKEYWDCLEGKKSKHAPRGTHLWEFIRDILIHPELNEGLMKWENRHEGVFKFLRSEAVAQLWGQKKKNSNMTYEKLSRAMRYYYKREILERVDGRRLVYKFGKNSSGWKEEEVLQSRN
How it was run: as §1

CRX = CRX (Homo sapiens, UniProt O43186 1-299); details: protein: recombinant; tags: N-terminal GST; dsDNA, one strand shown
Chain of CRX (O43186 whole entry): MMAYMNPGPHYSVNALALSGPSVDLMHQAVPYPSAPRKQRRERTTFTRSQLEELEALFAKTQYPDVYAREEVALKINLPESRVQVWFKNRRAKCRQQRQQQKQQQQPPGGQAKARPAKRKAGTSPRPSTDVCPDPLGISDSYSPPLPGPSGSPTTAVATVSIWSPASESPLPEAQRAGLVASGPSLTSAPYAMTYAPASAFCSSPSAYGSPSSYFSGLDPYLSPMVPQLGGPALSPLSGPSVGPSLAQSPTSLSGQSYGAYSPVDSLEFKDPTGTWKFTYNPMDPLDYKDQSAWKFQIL
How it was run: as §1

ETV1 = ETV1 (Homo sapiens, UniProt P50549 1-477); details: protein: recombinant; tags: N-terminal GST; dsDNA, one strand shown
Chain of ETV1 (P50549 whole entry): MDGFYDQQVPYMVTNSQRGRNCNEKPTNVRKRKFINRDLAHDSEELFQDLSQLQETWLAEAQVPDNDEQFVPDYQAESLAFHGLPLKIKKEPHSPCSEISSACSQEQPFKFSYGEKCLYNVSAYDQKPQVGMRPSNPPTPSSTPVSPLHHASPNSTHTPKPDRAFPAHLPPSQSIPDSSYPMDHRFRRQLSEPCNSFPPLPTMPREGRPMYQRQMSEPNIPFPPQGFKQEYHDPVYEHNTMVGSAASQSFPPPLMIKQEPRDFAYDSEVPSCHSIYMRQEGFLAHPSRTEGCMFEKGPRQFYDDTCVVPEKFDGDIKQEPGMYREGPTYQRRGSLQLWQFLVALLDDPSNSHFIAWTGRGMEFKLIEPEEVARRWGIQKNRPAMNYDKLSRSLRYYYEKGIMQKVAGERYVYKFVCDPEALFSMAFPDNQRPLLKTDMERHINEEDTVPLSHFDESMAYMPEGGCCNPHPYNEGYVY
How it was run: as §1

ERF = molecular target: T6, ERF (Homo sapiens, UniProt P50548 1-548); details: protein: recombinant; tags: N-terminal GST; dsDNA, one strand shown
T6 sequence: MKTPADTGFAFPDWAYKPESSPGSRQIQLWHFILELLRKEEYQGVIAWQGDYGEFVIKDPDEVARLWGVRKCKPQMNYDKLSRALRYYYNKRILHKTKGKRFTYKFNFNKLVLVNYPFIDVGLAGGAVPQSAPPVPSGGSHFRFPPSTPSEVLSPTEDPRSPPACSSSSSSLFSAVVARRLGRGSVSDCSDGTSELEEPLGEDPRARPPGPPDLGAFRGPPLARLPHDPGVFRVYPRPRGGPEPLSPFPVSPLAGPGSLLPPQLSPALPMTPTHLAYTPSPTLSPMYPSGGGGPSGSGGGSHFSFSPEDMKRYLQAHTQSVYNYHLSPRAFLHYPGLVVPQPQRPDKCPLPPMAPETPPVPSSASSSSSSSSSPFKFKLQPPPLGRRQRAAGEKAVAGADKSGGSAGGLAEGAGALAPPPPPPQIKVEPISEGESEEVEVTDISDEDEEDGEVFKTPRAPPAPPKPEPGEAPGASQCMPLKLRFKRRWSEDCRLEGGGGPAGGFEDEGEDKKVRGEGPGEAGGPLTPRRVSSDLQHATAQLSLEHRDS
How it was run: as §1

ETV3L = molecular target: T7, ETV3L (Homo sapiens, UniProt Q6ZN32 1-361); details: protein: recombinant; tags: N-terminal GST; dsDNA, one strand shown
T7 sequence: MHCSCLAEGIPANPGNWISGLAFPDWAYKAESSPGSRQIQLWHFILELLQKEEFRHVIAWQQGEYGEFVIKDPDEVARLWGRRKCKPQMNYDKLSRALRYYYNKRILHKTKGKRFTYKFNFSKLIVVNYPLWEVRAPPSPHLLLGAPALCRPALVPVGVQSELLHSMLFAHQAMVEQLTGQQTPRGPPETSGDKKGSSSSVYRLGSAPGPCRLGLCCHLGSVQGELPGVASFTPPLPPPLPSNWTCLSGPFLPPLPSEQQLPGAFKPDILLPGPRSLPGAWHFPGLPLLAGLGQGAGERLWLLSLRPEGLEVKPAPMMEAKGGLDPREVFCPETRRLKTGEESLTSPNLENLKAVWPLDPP
How it was run: as §1

ETS2 = molecular target: T8, ETS2 (Homo sapiens, UniProt P15036 1-469); details: protein: recombinant; tags: N-terminal GST; dsDNA, one strand shown
T8 sequence: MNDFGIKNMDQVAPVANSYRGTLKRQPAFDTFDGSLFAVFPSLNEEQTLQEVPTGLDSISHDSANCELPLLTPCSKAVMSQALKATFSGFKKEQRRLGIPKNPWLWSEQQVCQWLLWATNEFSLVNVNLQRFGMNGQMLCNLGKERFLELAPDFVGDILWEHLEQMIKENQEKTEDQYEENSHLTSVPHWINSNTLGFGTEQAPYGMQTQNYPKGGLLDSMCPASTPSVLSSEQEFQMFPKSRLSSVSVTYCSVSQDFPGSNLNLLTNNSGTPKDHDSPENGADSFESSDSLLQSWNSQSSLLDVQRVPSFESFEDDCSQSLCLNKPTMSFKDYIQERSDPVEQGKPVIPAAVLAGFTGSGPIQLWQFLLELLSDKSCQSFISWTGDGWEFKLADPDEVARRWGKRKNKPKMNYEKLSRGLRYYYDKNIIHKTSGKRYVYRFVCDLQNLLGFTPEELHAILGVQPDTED
How it was run: as §1

SPDEF = molecular target: T9, SPDEF (Homo sapiens, UniProt O95238 1-335); details: protein: recombinant; tags: N-terminal GST; dsDNA, one strand shown
T9 sequence: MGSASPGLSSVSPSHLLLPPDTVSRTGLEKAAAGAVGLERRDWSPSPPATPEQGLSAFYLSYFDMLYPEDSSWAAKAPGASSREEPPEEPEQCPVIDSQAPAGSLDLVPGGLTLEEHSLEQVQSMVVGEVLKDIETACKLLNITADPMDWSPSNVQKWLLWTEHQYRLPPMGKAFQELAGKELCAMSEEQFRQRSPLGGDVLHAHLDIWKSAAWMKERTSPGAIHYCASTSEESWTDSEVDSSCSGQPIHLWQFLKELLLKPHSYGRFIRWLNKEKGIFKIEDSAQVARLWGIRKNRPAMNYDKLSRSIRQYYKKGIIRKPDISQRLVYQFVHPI
How it was run: as §1

ETV7 = molecular target: T10, ETV7 (Homo sapiens, UniProt Q9Y603 1-341); details: protein: recombinant; tags: N-terminal GST; dsDNA, one strand shown
T10 sequence: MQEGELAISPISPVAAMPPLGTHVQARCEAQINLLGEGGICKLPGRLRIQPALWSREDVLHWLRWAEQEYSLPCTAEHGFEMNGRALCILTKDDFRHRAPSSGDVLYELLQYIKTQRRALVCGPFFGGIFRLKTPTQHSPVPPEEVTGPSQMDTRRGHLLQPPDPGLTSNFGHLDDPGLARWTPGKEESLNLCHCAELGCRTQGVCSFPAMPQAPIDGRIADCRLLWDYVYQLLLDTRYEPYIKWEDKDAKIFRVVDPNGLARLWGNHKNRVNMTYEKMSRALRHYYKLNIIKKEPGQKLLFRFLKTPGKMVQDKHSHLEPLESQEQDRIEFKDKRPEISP
How it was run: as §1

ELF5 = molecular target: T11, ELF5 (Homo sapiens, UniProt Q9UKW6-2 1-255); details: protein: recombinant; tags: N-terminal GST; dsDNA, one strand shown
T11 sequence: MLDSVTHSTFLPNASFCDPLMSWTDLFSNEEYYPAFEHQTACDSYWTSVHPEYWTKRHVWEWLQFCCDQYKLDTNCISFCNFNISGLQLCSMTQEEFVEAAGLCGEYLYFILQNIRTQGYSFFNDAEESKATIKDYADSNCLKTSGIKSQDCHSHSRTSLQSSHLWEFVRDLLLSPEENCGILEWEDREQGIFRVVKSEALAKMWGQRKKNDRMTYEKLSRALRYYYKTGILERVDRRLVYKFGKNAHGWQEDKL
How it was run: as §1

ETV3 = molecular target: T12, ETV3 (Homo sapiens, UniProt P41162-2 1-143); details: protein: recombinant; tags: N-terminal GST; dsDNA, one strand shown
T12 sequence: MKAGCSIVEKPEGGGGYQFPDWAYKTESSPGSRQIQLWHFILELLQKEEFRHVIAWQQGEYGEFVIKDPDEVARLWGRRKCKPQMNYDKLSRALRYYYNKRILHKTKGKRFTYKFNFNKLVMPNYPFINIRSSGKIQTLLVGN
How it was run: as §1

ETV6 = ETV6 (Homo sapiens, UniProt P41212 1-452); details: protein: recombinant; tags: N-terminal GST; dsDNA, one strand shown
Chain of ETV6 (P41212 whole entry): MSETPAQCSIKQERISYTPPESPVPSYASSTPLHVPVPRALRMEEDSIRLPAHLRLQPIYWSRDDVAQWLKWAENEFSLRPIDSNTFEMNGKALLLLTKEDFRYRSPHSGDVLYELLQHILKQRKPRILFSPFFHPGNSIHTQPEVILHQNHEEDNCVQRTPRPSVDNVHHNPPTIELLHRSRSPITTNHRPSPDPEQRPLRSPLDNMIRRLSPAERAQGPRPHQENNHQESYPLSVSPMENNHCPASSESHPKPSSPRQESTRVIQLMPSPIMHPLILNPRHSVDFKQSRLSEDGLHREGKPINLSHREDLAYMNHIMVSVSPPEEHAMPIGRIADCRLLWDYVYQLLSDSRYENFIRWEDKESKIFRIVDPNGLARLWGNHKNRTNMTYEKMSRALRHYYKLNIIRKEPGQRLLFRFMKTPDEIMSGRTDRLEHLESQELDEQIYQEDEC
How it was run: as §1

## TAATTC
FEV
  binding signal: 1.36 fold enrichment (6-mer frequency, TF over GST control)
ETV5
  binding signal: 1.44 fold enrichment (6-mer frequency, TF over GST control)
HSF1
  binding signal: 2.33 fold enrichment (6-mer frequency, TF over GST control)
SPIC
  binding signal: 1.44 fold enrichment (6-mer frequency, TF over GST control)
ELF4
  binding signal: 1.48 fold enrichment (6-mer frequency, TF over GST control)
ELK4
  binding signal: 1.3 fold enrichment (6-mer frequency, TF over GST control)
ETV2
  binding signal: 1.51 fold enrichment (6-mer frequency, TF over GST control)
ELF3
  binding signal: 1.29 fold enrichment (6-mer frequency, TF over GST control)
CRX
  binding signal: 3.05 fold enrichment (6-mer frequency, TF over GST control)
ETV1
  binding signal: 1.4 fold enrichment (6-mer frequency, TF over GST control)
ERF
  binding signal: 1.29 fold enrichment (6-mer frequency, TF over GST control)
ETV3L
  binding signal: 1.38 fold enrichment (6-mer frequency, TF over GST control)
ETS2
  binding signal: 1.48 fold enrichment (6-mer frequency, TF over GST control)
SPDEF
  binding signal: 1.37 fold enrichment (6-mer frequency, TF over GST control)
ETV7
  binding signal: 1.38 fold enrichment (6-mer frequency, TF over GST control)
ELF5
  binding signal: 1.41 fold enrichment (6-mer frequency, TF over GST control)
ETV3
  binding signal: 1.51 fold enrichment (6-mer frequency, TF over GST control)
ETV6
  binding signal: 1.53 fold enrichment (6-mer frequency, TF over GST control)
